# Assay results published in PubChem BioAssay AID1851 (National Center for Advancing Translational Sciences (NCATS), 2009).
# The campaign covered roughly 16,000 compounds. About 5,800 (36%) were called active. About 23% were inconclusive and are not listed. Calls come from the whole dose curve; as a rule, active = well fitted curve in the direction sought with a large enough effect; inconclusive = small, poorly fitted or top-dose-only effect, or effect the other way; inactive = no such curve, though single readings can be large or run the other way. The list shows a part of the results.
# Biological target: Cytochrome P450 2C19 (Homo sapiens) (UniProt P33261)
# Assay: Cytochrome panel assay with activity outcomes
# Details: recombinant CYP, pro-luciferin dealkylation, luminescence, p450-cyp2c19; series mostly up to 57.1 µM
# % is set by controls: 0 for no effect and ±100 for the full control effect.
# Sequence of Cytochrome P450 2C19 (Homo sapiens) (P33261 whole entry, looked up): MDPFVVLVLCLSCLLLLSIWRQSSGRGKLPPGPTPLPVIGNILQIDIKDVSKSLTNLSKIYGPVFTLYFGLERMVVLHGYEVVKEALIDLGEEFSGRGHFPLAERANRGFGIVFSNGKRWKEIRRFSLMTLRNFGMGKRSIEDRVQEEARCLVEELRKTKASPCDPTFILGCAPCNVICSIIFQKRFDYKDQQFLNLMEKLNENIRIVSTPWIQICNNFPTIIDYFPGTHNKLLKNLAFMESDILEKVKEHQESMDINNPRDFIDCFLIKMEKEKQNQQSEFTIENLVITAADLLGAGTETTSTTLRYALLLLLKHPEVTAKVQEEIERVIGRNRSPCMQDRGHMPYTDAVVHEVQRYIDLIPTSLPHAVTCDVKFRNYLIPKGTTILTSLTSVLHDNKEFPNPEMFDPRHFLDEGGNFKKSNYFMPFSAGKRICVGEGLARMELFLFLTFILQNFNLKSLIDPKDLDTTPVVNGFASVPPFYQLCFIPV
Structure (SMILES),"activity, negative = inhibition",AC50
Cc1cc2c(cc1C)-c1nnc(-c3ccc4ccccc4n3)n1C(C)(C)C2,–,inactive
O=C(Nc1cccc(-c2cnc3ccccc3n2)c1)c1ccc(Cl)cc1,–,inactive
Cc1c(C)c2c(c(C)c1O)CC[C@@](C)(C(=O)O)O2,9.1% [at 25.6 µM] (inactive),–
CCc1c(C)nc2ncnn2c1NCCc1ccc(OC)cc1,–,3.55 µM (active)
Cc1ccc(C(=O)/C=C/c2c[nH]c3ccccc23)cc1,–,3.55 µM (active)
COc1ccccc1CNCc1cccs1,–,8.91 µM (active)
COC(=O)c1sccc1NC(=O)CSc1ccccc1NS(=O)(=O)c1ccc(Cl)cc1,–,0.794 µM (active)
O=S(=O)(N/N=C\C=C\c1ccccc1)c1ccc(Br)cc1,–,2 µM (active)
CCC(CC)C(=O)Nc1c2cnn(-c3ccccc3)c2nc(=O)n1-c1ccccc1,–,inactive
CN(C)CCCN1c2ccccc2C(C)(C)c2ccccc21,1.8% [at 11.4 µM] (inactive),–
Cc1nc2ccccn2c1C(=O)N/N=C/c1ccccc1[N+](=O)[O-],–,inactive
COC(=O)N1CCC2(CC1)CCN(C(c1ccccc1)c1ccccc1)CC2,–,inactive
Cc1ccc(C(=O)N/N=C/c2cc(C)n(-c3ccc(Br)cc3)c2C)cc1[N+](=O)[O-],–,inactive
CCOC(=O)c1ccccc1Oc1c(F)c(F)nc(NCCO)c1F,–,2.51 µM (active)
O=S(=O)(CC(O)COc1ccccc1Cl)c1ccccc1 (configuration not stated),–,7.08 µM (active)
Nc1nc2n[nH]nc2c(=O)[nH]1,–,inactive
COc1ccc(N(C)C(=O)c2ccc3nc(-c4ccccc4)c(-c4ccccc4)nc3c2)cc1,–,8.91 µM (active)
COc1c(C)c2c(c(O)c1C/C=C(\C)CCC(=O)O)C(=O)OC2,–,inactive
CC1(C)S[C@@H]2[C@H](NC(=O)[C@@H](NC(=O)N3CCNC3=O)c3ccccc3)C(=O)N2[C@H]1C(=O)O,6.12% [at 25.6 µM] (inactive),–
COCC(=O)N1CCC2(CCCN(c3cccc(-c4ccccc4)c3)C2)CC1,–,15.8 µM (active)
NC(N)=NC(N)=Nc1cccc(Cl)c1,–,inactive
COC(=O)[C@@]1(Cc2ccc(OC)cc2)[C@H]2c3cc(C(=O)N4CCCC4)n(CCc4c[nH]c5cc(F)ccc45)c3C[C@H]2CN1C(=O)c1ccccc1,–,3.98 µM (active)
O=S(=O)(c1ccccc1S(=O)(=O)N1CCCCC1)N1CCCCC1,–,22.4 µM (active)
Cc1cc(/C=N\NC(=O)c2cccs2)c(C)n1-c1ccc2ncccc2c1,–,inactive
O=C1C(=O)c2ccccc2C(O)=C1C(C1=C(O)c2ccccc2C(=O)C1=O)c1ccc(Cl)cc1,–,3.98 µM (active)

Structure (SMILES),"activity, negative = inhibition",AC50
Cc1cc(NC(=O)C2=C(O)c3ccccc3S(=O)(=O)N2C)no1,–,inactive
CCNC(=O)c1c(NC(C)=O)sc2c1CCCC2,–,inactive
Cc1cccc(OCCn2c(S(=O)(=O)O)nc3ccccc32)c1,–,inactive
Cc1cc2c(ncn2Cc2ccccc2)c([N+](=O)[O-])c1C,–,4.47 µM (active)
CCN1CCN(C(=O)N[C@H](C(=O)N[C@@H]2C(=O)N3[C@@H]2SC(C)(C)[C@@H]3C(=O)O)c2ccccc2)C(=O)C1=O,–,inactive
CC/C=C\CC[C@H](OC(=O)c1ccc(Br)cc1)C1=CCCCC1=O,–,2 µM (active)
CC(=O)OC[C@@H]1O[C@@H](O/N=C2/C[C@@H](O)[C@@H](O)[C@@H]3[C@@H]4C(=O)N(c5cccc(Oc6ccccc6)c5)C(=O)[C@H]4CC[C@@H]23)[C@H](OC(C)=O)[C@H](OC(C)=O)[C@@H]1OC(C)=O,-22% [at 11.4 µM] (inactive),–
COc1ccc2cc3cc(C(=O)NCc4ccc5c(c4)OCO5)oc3nc2c1,–,10 µM (active)
COc1ccc(CCNC[C@H](O)c2ccc(O)cc2)cc1OC,–,inactive
FC(F)(F)c1ccccc1-c1cncnc1NCc1cccs1,–,20 µM (active)
CCOC(=O)c1c(NC(=O)/C=C/c2ccc3c(c2)OCO3)sc(C)c1CC,–,5.01 µM (active)
Cc1cccc(Oc2ncnc3onc(C)c23)c1C,–,5.01 µM (active)
N#Cc1cc2nc(O)c(O)nc2cc1[N+](=O)[O-],–,inactive
COCCNc1ncnc2ccc(-c3ccccc3OC)cc12,–,5.01 µM (active)
CC(=O)Oc1ccc2ccccc2c1C(NC(=O)Cc1ccccc1)c1ccc(Cl)cc1 (configuration not stated),–,1.26 µM (active)
CCCNC(=O)OC[C@H]1O[C@@H](CCO/N=C2/[C@H]3O[C@@H]3[C@@H](O)[C@H]3[C@H]2CCn2c(=O)n(-c4ccccc4)c(=O)n23)C=C[C@@H]1Oc1ccc(OC)cc1,-3.58% [at 11.4 µM] (inactive),–
O=C(N/N=C/c1c[nH]c2ccccc12)c1ccn(Cc2ccc(Cl)cc2Cl)n1,–,2 µM (active)
NC[C@H]1O[C@H](n2cnc3c(N)ncnc32)C[C@@H]1O,7.59% [at 11.4 µM] (inactive),–
N#Cc1nc(-c2cccs2)oc1NCc1ccccc1,–,1.58 µM (active)
C[C@H]1CN(CCO)CCN1c1ccccc1,34.1% [at 11.4 µM] (inactive),–
Cc1ccccc1NC(=O)Cn1cnc2c1c(=O)n(C)c(=O)n2C,–,inactive
COc1ccc2[nH]cc(CCNc3ncnc4ccc(-c5ccccc5C#N)cc34)c2c1,–,2 µM (active)
O=C(O)NCC1CCCCC1 (tested in a mixture with another compound),-22.4% [at 11.4 µM] (inactive),–
Oc1ccccc1CNCc1ccccc1O,-44.5% [at 11.4 µM] (inactive),–
O=C1NCCN1Cc1ccccc1F,–,20 µM (active)

Structure (SMILES),"activity, negative = inhibition",AC50
CC(CO)(CO)Nc1ncnc2ccccc12,1.8% [at 11.4 µM] (inactive),–
CCOC(=O)N1CCN(CC(=O)c2ccc3c(c2)CCN3)CC1,–,14.1 µM (active)
CCNc1nnc(-c2ccncc2)s1,–,5.01 µM (active)
O=C(O)/C=C\C(=O)Nc1ccccn1,14.6% [at 11.4 µM] (inactive),–
COc1ccc([N+](=O)[O-])cc1NCc1ccccc1C,–,2.82 µM (active)
O=[N+]([O-])c1ccc2nc(-c3ccc(Cl)cc3)n(OCc3ccccc3)c2c1,–,inactive
N#CCCn1c(=O)cnc2cnc(N3CCNCC3)nc21,–,inactive
COCc1nnc(NC(=O)CCN2C(=O)c3ccccc3C2=O)s1,–,inactive
CCOC(=O)C1=C(c2ccccc2)OC(N)=C(C#N)C1c1ccc(Cl)s1 (configuration not stated),–,0.398 µM (active)
Cc1nc2cnc(N3CCN(C)CC3)nc2n(-c2ccccc2)c1=O,–,inactive
O=c1cc(CF)[nH]c(=S)[nH]1,16.1% [at 11.4 µM] (inactive),–
Cc1cccc(C)c1OC[C@@H](N)C(C)C,–,inactive
O=C(c1cc(C(F)(F)F)cc(C(F)(F)F)c1)N1CCC2(CC1)CCN(c1ccncc1)CC2,–,inactive
Cc1cc(C)nc(SCCc2cccc[n+]2C)n1,66.4% [at 11.4 µM] (inactive),–
CC(C)=CC(=O)OCC(=O)Nc1ncc(Cl)c(C)c1Cl,–,15.8 µM (active)
CSc1cccc(NC(=O)Cn2cccc2)c1,–,6.31 µM (active)
Cc1cnc(CNc2nc(-c3ccccc3Cl)nc3ccccc23)cn1,–,inactive
COC(=O)C1=C(N)N(c2ccccc2C(F)(F)F)C2=C(C(=O)CCC2)C1c1ccc2c(c1)OCO2 (configuration not stated),–,20 µM (active)
Cc1ccc(C2NC(c3ccc(C)cc3)C(C)C(=NO)C2C)cc1 (configuration not stated),–,0.562 µM (active)
COc1ccc(NC(=O)CN2CCN(CC(=O)Nc3ccccc3Cl)CC2)cc1,–,1.41 µM (active)
Clc1ccc(CSc2nnc(-c3sccc3-n3cccc3)o2)cc1,–,1.12 µM (active)
CN(C)c1ccc(C(c2ccc(N(C)C)cc2)c2ccc([N+](=O)[O-])cc2)cc1,-36.9% [at 11.4 µM] (inactive),–
CN(C(=S)Nc1ccccc1F)C1(c2ccccc2Cl)CCCCC1=O (configuration not stated),–,1.26 µM (active)
CC(=O)O[C@]1(C(C)=O)CC[C@@H]2[C@@H]3C=C(Cl)C4=CC(=O)[C@H]5C[C@@H]5[C@]4(C)[C@H]3CC[C@]21C,–,inactive
O=C(NC(=S)Nc1cccc(Cl)c1N1CCCC1)c1ccc(-c2cccc([N+](=O)[O-])c2)o1,–,inactive

Structure (SMILES),"activity, negative = inhibition",AC50
Cc1cccc(NC(NC(=O)c2cccnc2)C(Cl)(Cl)Cl)c1 (configuration not stated),–,2.82 µM (active)
Cn1cccc1C(=O)N1CCC[C@@]2(CCN(c3ccccc3)C2)C1,–,5.01 µM (active)
CCOC(=O)COc1c(OC)cc(Cl)cc1C1Nc2ccccc2C(=O)N1c1cccc(C)c1 (configuration not stated),–,1.41 µM (active)
Cc1nn(CCc2n[nH]c(=S)n2-c2ccc(F)c(Cl)c2)c(C)c1[N+](=O)[O-],–,14.1 µM (active)
CC(O)(P(=O)(O)O)P(=O)(O)O,-13.4% [at 25.6 µM] (inactive),–
COc1ccc2c(c1)c(CC(=O)O)c(C)n2C(=O)c1ccc(Cl)cc1,–,inactive
CO[C@]1(NC(=O)CSCC#N)C(=O)N2C(C(=O)O)=C(CSc3nnnn3C)CS[C@H]21,–,inactive
CC(C)CO/N=C1/C[C@@H](O)[C@@H](O)[C@@H]2[C@@H]3C(=O)N([C@@H](C)c4ccccc4)C(=O)[C@H]3CC[C@@H]12,7.13% [at 11.4 µM] (inactive),–
C=C(C)COc1ccc(-c2n[nH]c(C)c2-c2ccc(OC)cc2)c(O)c1,–,2.24 µM (active)
Cc1cc(C)cc(Oc2nn[nH]n2)c1,–,inactive
NCCNS(=O)(=O)c1cccc2cnccc12,–,inactive
COc1ccc(COc2ccsc2C(=O)Nc2ccc(Cl)c(Cl)c2)cc1,–,7.94 µM (active)
CCOC(=O)C1=C(C)NC(=O)N[C@@H]1c1coc2cc(C)cc(C)c2c1=O,-27.2% [at 11.4 µM] (inactive),–
O=S1(=O)C=C(Oc2ccc3ccccc3c2)c2ccccc21,–,3.55 µM (active)
CCOC(=O)C1=C(N)n2c(s/c(=C\c3ccco3)c2=O)=C(C(=O)OCC)C1c1ccco1 (configuration not stated),–,8.91 µM (active)
CN(C)c1ncc2nc(-c3ccc(F)cc3)c(=O)n(CCC#N)c2n1,–,inactive
CC(=O)OC[C@@H]1O[C@H](C/C=N\O[C@@H](C)c2cc(-c3c(C)cc(C)cc3C)no2)C=C[C@@H]1OC(C)=O,-35.1% [at 11.4 µM] (inactive),–
O=C(O)c1cc(N=Cc2ccccc2O)cc(C(=O)O)c1,8.41% [at 11.4 µM] (inactive),–
CN1CCN(c2nc(-c3ccccc3C(F)(F)F)nc3ccccc23)CC1,–,inactive
O=[N+]([O-])c1cccc(-c2nc(-c3ccccc3)c(-c3cccs3)[nH]2)c1,–,2.51 µM (active)
FC(F)(F)c1ccccc1-c1ccc2ncnc(NC3CCNCC3)c2c1,–,3.98 µM (active)
Cn1ncc(C#N)c1NC(=O)C1CC(c2ccc(Cl)cc2)=NO1 (configuration not stated),–,0.316 µM (active)
